Laboratory results published in PubChem BioAssay.
Inconclusive results are not listed. Calls of active or inactive are those of the source.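 The calls were made as follows, unless noted: active = efflux inhibition above 0.42, the validation set average plus 4 SD; inconclusive = no clear call, values can overlap the other calls; inactive = the rest.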

What was measured:
[1] = yeast TOR pathway RPL19A-GFP modulators, primary screen, cell-based, S. cerevisiae, multiplex flow cytometry (AID 1862; in the data active = percent of DMSO control GFP below about 86%;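 also: lower values mimic rapamycin by blocking the RPL19A rise seen in DMSO cells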); conditions: S. cerevisiae RPL19A-GFP strain, flow cytometry fluorescence, 3 h; at 10 µM; stronger effect = lower value
[2] = modulators of MEP2-GFP levels in yeast, primary screen, S. cerevisiae, multiplex flow cytometry (AID 1867;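 active = GFP response, as percent of the DMSO control, above the screen-wide mean plus 3 SD, about 139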;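 also: median GFP channel fluorescence of barcode-gated MEP2-GFP cells measured by flow cytometry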); conditions: S. cerevisiae MEP2-GFP strain, 3 h, at 10 µM, stronger effect = higher value, 100% means same as DMSO wells
[3] = modulators of CIT2-GFP expression in yeast, primary screen, S. cerevisiae, GFP fusion, multiplex flow cytometry (AID 1870;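 active = percent response above a set limit, the screen-wide mean plus 3 SD, cut at about 130% in these data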;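 also: barcoded CIT2-GFP strain pooled with four other GFP strains with rapamycin as positive control; median GFP fluorescence per well over plate mean of DMSO wells so 100% = DMSO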); conditions: 3 h, at 10 µM, stronger effect = higher value
[4] = modulators of LAP4-GFP expression in yeast, primary screen, S. cerevisiae, multiplex flow cytometry (AID 1873;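 active = GFP signal, as percent of the solvent control, above the screen mean plus 3 SD, about 149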); conditions: 3 h, at 10 µM, stronger effect = higher value
[5] = modulators of AGP1-GFP expression in yeast TOR pathway, primary screen, cell-based, multiplex flow cytometry, S. cerevisiae (AID 1887;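 active = GFP signal above the screen-wide mean plus 3 SD, that is over about 124.5% of the solvent control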;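 also: AGP1-GFP fusion strain of S. cerevisiae within a five-strain barcoded multiplex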); conditions: 3 h, at 10 µM, stronger effect = higher value
[6] = inhibitors of CD8+ T cell-vesicle binding, pilot screen, LFA-1/ICAM-1 modulator project, MLPCN validation set, flow cytometry (AID 2523;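 active = response below a set limit, under 55% cells CD8-positive and vesicle-bound, and CD8 cells' 90th-percentile brightness under 279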;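 as to vesicle binding response: mean PE anti-B7-1 fluorescence of CD8+ cells relative to row control; 100% = QL9-loaded vesicles with DMSO vehicle in the same plate row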); conditions: 2C mouse CD8+ T cells, at 7 µM, stronger effect = lower value; double positive events: measured here: CD8+/vesicle+ event percentage
[7] = target: Integrin beta-1 (Homo sapiens) + Integrin alpha-4 (Homo sapiens) (UniProt P13612+P05556); assay: inhibition of HUTS-21 binding to VLA-4, pilot screen, VLA-4 allosteric modulator project, U937 cells, HUTS-21 mAb, flow cytometry, validation set (AID 2674;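 active = inhibition above 50%, about 3 SD of the validation set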;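 also: antibody binding induced by the VLA-4 ligand LDV present at three times its Kd; 0% = LDV ligand with antibody and no compound and 100% = antibody without LDV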); conditions: HUTS-21 LIBS mAb binding, at 6.7 µM, stronger effect = higher value, binding induced by LDV ligand
[8] = superoxide lowering in aged yeast cells, pilot screen, validation compound set (AID 2706;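 active = superoxide response below 65% of plate, a cut near 3 SD across the whole screen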;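 also: yeast exposed to compound for one week at 30 degrees C before staining; 100% = mean of all compound wells on the same plate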); conditions: S. cerevisiae aging, superoxide DHE fluorescence; at 10 µM; stronger effect = lower value
[9] = target: Beta-adrenergic receptor kinase 1 (Homo sapiens) (UniProt P25098); assay: GRK2 binders displacing RNA aptamer, biochemical, validation, human GRK2, bead flow cytometry (AID 488806;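 active = aptamer binding inhibition above 30%, about 3 SD of noise from non-fluorescent compounds; inactive = inhibition at or below 30%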); conditions: bead-bound GRK2, FAM-aptamer displacement, at 10 µM, stronger effect = higher value
[10] = target: Beta-2 adrenergic receptor (Homo sapiens) (UniProt P07550); assay: beta2AR agonists driving receptor internalization, pilot screen, cell-based, FAP fluorogen, flow cytometry, validation set (AID 504459;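 active = percent response above 42, roughly 3 SD of non-fluorescent test compounds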;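 also: agonist-driven loss of surface beta2AR via internalization measured by FAP dye flow cytometry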); conditions: Am2.2-beta2AR cells, FAP surface receptor flow cytometry; at 10 µM; stronger effect = higher value
[11] = target: AP-2 complex subunit beta (Homo sapiens) (UniProt P63010); assay: inhibitors of arrestin peptide binding to AP2, pilot screen, biochemical, validation set, GST-AP2 beads, flow cytometry (AID 504541;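 active = inhibition above 54%, about 3 SD of non-fluorescent compounds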;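 also: AP2 carries R879A mutation and is captured from E. coli lysate; bead-bound FITC arrestin peptide fluorescence measuring arrestin peptide binding to AP2; 0% = DMSO wells and 100% = excess unlabeled arrestin peptide control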); conditions: FITC arrestin peptide, at 10 µM, stronger effect = higher value, AP2 beta2 appendage fragment, R879A mutant
[12] = yeast V-ATPase proton transport modulators, S. cerevisiae, pHLuorin, HTS validation (AID 504600; in the data active = response above about 15%;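 also: plate controls were DMSO for no effect and reference compound for full effect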); conditions: S. cerevisiae pHLuorin cytosolic pH, at 10 µM, stronger effect = higher value
[13] = test system: anti-desmoglein-3 scFv antibody binding to human DSG3; assay: inhibitors of anti-DSG3 scFv binding to DSG3, pilot screen, biochemical, validation compound set, bead-based, flow cytometry (AID 588368;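 active = binding below the plate cutoff, the plate median minus 3 SD, with a reading above zero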;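 also: signal is the median channel fluorescence of bead-bound GFP antibody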); conditions: Protein G beads, DSG3-Fc, scFv-GFP binding, at 10 µM, stronger effect = lower value
[14] = inhibitors of fungal efflux pumps CDR1, CDR2, MDR1, pilot screen, validation compound set, multiplex, phenotypic (AID 588506);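 also: Nile Red retained in cells so higher fluorescence means more efflux inhibition; 0 = negative control wells and 1 = enniatin B 25 µM full block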; conditions: S. cerevisiae pump-expressing triplex, Nile Red efflux flow cytometry; at 10 µM; stronger effect = higher value; the pumps come from Candida albicans
[15] = target: ATP-binding cassette sub-family B member 6 (Homo sapiens) (UniProt Q9NP58); assay: ABCB6 transporter inhibitors, pilot screen, K562-ABCB6 cells, flow cytometry, validation set (AID 588550;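 active = inhibition above the screen-wide mean plus 3 SD, about 51%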;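 also: 0% = DMSO wells and 100% = benzethonium chloride 70 µM positive control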); conditions: K562-ABCB6 porphyrin accumulation, 1 h, at 10 µM, stronger effect = higher value
[16] = promoters of myeloid differentiation in arrested cells, primary screen, cell-based, GFP/MAC1 double positive, flow cytometry, validation set (AID 588685;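 active = differentiation response of at least 50%, scaled between solvent and reference control, from cells with both markers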;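 also: compound exposure lasts four days before antibody staining and flow analysis; 0% = DMSO wells and 100% = 5 µM fulvestrant positive control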); conditions: ER-HoxA9 marrow cells, stronger effect = higher value, normalized: vehicle 0, fulvestrant 100

Chain of Beta-adrenergic receptor kinase 1 (Homo sapiens) (P25098 whole entry, looked up): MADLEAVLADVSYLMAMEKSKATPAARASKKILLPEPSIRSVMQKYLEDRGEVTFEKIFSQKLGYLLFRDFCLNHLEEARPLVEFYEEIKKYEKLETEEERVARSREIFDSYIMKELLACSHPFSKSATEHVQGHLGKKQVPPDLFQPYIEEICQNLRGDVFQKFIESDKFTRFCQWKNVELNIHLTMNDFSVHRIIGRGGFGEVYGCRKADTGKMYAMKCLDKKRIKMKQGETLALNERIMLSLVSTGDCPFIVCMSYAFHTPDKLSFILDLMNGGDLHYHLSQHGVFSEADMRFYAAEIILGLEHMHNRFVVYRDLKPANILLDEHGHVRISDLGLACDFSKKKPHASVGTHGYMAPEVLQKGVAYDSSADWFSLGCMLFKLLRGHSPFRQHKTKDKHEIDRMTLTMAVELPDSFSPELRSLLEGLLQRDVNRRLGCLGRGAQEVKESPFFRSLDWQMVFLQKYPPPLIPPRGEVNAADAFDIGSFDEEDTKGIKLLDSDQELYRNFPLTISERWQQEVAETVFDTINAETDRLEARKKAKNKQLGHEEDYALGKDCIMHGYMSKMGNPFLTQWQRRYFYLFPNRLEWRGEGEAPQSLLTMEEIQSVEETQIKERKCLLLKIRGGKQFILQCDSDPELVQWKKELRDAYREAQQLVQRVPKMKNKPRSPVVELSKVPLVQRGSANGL
Chain of ATP-binding cassette sub-family B member 6 (Homo sapiens) (Q9NP58 whole entry, looked up): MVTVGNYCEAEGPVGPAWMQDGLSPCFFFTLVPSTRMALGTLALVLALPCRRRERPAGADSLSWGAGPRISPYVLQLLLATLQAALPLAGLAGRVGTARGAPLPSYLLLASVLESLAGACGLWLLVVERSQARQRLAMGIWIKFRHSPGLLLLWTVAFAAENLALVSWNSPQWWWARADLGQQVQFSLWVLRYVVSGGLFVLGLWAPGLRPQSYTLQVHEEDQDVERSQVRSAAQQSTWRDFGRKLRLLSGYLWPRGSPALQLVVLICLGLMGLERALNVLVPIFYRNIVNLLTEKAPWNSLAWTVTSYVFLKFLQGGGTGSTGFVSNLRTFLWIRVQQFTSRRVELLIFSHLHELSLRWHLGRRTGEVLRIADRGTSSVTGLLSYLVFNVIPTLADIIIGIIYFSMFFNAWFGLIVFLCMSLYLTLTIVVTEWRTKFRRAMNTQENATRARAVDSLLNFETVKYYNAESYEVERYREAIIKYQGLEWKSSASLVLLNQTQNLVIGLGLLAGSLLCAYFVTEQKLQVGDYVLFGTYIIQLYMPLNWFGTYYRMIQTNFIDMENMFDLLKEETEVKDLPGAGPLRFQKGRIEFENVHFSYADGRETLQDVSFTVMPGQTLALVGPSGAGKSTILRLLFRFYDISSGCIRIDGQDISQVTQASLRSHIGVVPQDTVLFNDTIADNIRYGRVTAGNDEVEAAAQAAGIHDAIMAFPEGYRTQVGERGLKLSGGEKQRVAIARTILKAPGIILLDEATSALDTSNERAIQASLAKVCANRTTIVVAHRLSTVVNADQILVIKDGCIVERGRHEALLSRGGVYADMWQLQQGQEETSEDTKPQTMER
Chain of Beta-2 adrenergic receptor (Homo sapiens) (P07550 whole entry, looked up): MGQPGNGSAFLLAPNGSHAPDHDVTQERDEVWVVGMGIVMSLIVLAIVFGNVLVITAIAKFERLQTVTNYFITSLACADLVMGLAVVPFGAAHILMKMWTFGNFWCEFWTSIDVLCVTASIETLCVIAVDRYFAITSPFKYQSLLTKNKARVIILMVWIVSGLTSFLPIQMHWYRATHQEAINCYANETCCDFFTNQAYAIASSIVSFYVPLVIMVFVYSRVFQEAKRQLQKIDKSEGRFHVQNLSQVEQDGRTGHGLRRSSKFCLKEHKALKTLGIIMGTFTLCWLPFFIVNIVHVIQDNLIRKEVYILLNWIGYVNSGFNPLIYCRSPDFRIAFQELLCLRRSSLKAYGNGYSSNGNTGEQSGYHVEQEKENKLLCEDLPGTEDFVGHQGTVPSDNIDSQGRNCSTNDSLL
Chain of AP-2 complex subunit beta (Homo sapiens) (P63010 whole entry, looked up, the tested form may be a part, one chain of several): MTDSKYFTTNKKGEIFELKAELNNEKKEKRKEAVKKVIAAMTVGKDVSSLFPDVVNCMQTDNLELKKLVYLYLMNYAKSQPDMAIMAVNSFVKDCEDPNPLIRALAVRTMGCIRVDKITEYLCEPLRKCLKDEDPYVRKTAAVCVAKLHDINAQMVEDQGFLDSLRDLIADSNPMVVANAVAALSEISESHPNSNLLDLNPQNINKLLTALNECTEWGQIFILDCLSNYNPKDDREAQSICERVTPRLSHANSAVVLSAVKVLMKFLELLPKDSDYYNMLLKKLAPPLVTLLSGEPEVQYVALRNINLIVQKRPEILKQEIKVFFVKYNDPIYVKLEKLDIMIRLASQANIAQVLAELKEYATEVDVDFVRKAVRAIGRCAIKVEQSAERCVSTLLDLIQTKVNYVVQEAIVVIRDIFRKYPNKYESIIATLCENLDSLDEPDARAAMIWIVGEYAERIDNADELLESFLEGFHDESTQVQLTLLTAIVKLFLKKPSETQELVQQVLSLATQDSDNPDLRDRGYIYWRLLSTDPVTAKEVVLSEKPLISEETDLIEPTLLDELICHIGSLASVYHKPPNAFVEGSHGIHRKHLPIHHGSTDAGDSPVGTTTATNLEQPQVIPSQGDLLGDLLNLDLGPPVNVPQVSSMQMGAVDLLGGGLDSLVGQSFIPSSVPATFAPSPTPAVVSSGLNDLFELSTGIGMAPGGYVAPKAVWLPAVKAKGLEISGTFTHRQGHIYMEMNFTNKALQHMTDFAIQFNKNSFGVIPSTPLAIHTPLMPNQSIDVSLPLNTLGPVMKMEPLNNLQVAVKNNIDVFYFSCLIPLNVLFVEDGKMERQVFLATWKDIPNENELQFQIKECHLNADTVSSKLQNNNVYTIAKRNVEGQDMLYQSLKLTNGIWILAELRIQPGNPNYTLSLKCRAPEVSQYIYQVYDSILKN
Chain of Integrin beta-1 (Homo sapiens) + Integrin alpha-4 (Homo sapiens) (P05556 whole entry, looked up): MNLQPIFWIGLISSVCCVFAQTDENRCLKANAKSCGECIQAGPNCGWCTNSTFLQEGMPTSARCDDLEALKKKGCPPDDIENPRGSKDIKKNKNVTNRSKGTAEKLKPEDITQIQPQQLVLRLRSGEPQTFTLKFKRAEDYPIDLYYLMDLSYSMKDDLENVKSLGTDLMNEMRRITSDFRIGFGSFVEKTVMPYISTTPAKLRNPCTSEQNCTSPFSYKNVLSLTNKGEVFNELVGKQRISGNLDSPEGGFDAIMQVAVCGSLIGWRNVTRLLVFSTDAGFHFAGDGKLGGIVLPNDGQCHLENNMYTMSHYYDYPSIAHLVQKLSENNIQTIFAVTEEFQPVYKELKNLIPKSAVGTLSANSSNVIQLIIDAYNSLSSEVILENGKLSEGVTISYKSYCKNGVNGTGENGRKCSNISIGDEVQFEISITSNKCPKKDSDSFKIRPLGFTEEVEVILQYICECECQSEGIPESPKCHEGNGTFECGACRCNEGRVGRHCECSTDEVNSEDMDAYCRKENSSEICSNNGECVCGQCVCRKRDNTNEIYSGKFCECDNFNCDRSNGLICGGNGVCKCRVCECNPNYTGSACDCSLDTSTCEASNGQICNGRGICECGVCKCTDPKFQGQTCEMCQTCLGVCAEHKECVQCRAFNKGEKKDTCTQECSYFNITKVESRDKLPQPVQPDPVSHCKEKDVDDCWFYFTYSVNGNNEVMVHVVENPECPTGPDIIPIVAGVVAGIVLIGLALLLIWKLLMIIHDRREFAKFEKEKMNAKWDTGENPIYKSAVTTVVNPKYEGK
Chain of Integrin beta-1 (Homo sapiens) + Integrin alpha-4 (Homo sapiens) (P13612 whole entry, looked up): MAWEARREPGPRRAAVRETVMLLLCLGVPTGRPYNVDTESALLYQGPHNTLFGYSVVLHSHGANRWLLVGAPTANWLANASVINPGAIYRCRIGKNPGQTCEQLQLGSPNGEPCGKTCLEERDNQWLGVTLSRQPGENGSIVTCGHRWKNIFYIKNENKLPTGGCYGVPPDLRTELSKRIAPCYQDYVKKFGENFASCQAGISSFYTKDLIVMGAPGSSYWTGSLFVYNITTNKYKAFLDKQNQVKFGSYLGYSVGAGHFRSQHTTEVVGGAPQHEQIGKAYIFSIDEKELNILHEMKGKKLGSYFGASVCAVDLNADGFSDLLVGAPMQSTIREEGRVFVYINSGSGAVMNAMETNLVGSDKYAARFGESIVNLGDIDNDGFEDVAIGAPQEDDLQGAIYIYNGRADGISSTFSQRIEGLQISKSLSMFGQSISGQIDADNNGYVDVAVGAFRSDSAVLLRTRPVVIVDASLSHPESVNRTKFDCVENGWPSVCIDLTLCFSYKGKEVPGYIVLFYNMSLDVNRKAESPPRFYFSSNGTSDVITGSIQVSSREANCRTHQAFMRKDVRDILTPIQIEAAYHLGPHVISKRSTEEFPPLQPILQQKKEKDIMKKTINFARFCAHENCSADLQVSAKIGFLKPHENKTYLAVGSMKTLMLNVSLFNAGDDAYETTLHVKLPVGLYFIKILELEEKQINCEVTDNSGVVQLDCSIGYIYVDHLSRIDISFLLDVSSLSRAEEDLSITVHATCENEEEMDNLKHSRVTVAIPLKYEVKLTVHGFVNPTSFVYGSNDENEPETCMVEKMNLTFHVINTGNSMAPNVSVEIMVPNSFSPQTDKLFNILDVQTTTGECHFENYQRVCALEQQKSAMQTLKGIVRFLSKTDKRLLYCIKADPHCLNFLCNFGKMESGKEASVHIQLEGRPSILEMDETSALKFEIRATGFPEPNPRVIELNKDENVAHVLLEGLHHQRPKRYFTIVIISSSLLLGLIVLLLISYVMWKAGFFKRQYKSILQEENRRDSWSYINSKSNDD

CCc1cc2c(=O)c(-c3ccc4c(c3)OCCO4)coc2c(CN2CCCCC2C)c1O (centres undefined)
inactive: percent of DMSO control GFP [1] 103% | GFP response vs DMSO [2] 98.6% | percent response of DMSO control [3] 91.8% | GFP response vs DMSO [4] 103% | GFP response, % of DMSO [5] 109% | vesicle binding response [6] 177% | inhibition [7] 14.2% | superoxide response (% of plate) [8] 65.8% | aptamer binding inhibition [9] 2% | response [10] -18.8% | inhibition [11] 9.88% | response [12] 3.99% | binding (% of control) [13] 112% | efflux inhibition (fraction of control) [14] -0.04 | inhibition [15] -2% | differentiation response [16] 15.7%
63.4%: double positive events [6]

COc1ccc(NS(=O)(=O)c2ccc(N)cc2)nn1
inactive: percent of DMSO control GFP [1] 97.3% | GFP response vs DMSO [2] 104% | percent response of DMSO control [3] 92.9% | GFP response vs DMSO [4] 120% | GFP response, % of DMSO [5] 102% | vesicle binding response [6] 162% | inhibition [7] 5.03% | superoxide response (% of plate) [8] 91.9% | aptamer binding inhibition [9] 6% | response [10] -5.23% | inhibition [11] 4.72% | response [12] 3.89% | binding (% of control) [13] 102% | efflux inhibition (fraction of control) [14] -0.17 | inhibition [15] 2% | differentiation response [16] -12%
56.9%: double positive events [6]

COc1cc2cc(C(=O)O)[nH]c2c(OC)c1OC
inactive: percent of DMSO control GFP [1] 102% | GFP response vs DMSO [2] 106% | percent response of DMSO control [3] 96.6% | GFP response vs DMSO [4] 106% | GFP response, % of DMSO [5] 99.5% | vesicle binding response [6] 187% | inhibition [7] -1.49% | superoxide response (% of plate) [8] 112% | aptamer binding inhibition [9] 0% | response [10] -2.07% | inhibition [11] -16.9% | response [12] -0.34% | binding (% of control) [13] 98.7% | efflux inhibition (fraction of control) [14] -0.32 | inhibition [15] -4% | differentiation response [16] 8.06%
61%: double positive events [6]

COc1c(C=O)c(CCN(C)C(=O)c2ccc(F)cc2)cc2c1OCO2
inactive: percent of DMSO control GFP [1] 103% | GFP response vs DMSO [2] 104% | percent response of DMSO control [3] 100% | GFP response vs DMSO [4] 104% | GFP response, % of DMSO [5] 106% | vesicle binding response [6] 171% | inhibition [7] 3.14% | superoxide response (% of plate) [8] 115% | aptamer binding inhibition [9] 4% | response [10] -22.5% | inhibition [11] 10.3% | response [12] 2.09% | binding (% of control) [13] 109% | efflux inhibition (fraction of control) [14] -0.17 | inhibition [15] -2% | differentiation response [16] 19.6%
59.6%: double positive events [6]

CC(C)N(Cc1nccn1C)C(=O)CC1C(=O)NCCN1Cc1ccccc1C(F)(F)F (centres undefined)
inactive: percent of DMSO control GFP [1] 102% | GFP response vs DMSO [2] 98.7% | percent response of DMSO control [3] 102% | GFP response vs DMSO [4] 97% | GFP response, % of DMSO [5] 103% | vesicle binding response [6] 182% | inhibition [7] 4.27% | superoxide response (% of plate) [8] 82.9% | aptamer binding inhibition [9] -2% | response [10] 2.35% | inhibition [11] -0.01% | response [12] -1.67% | binding (% of control) [13] 102% | efflux inhibition (fraction of control) [14] -0.5 | inhibition [15] 6% | differentiation response [16] -0.18%
71.7%: double positive events [6]

COc1cc(C2Nc3ccccc3C(=O)N2c2ccccc2)ccc1O (centres undefined)
62.9%: double positive events [6]
inactive: percent of DMSO control GFP [1] 109% | GFP response vs DMSO [2] 108% | percent response of DMSO control [3] 116% | GFP response vs DMSO [4] 93.3% | GFP response, % of DMSO [5] 103% | vesicle binding response [6] 256% | inhibition [7] 3.7% | superoxide response (% of plate) [8] 90% | aptamer binding inhibition [9] 0% | response [10] -10.2% | inhibition [11] -6.11% | binding (% of control) [13] 99.7% | efflux inhibition (fraction of control) [14] 0.18 | inhibition [15] 3% | differentiation response [16] 9.04%
active: response [12] 61.2%

Cc1cn([C@H]2C[C@H](N=[N+]=[N-])[C@@H](CO)O2)c(=O)[nH]c1=O
61.7%: double positive events [6]
inactive: percent of DMSO control GFP [1] 94.2% | GFP response vs DMSO [2] 138% | percent response of DMSO control [3] 110% | GFP response vs DMSO [4] 82.5% | GFP response, % of DMSO [5] 95.9% | vesicle binding response [6] 179% | inhibition [7] 16.2% | superoxide response (% of plate) [8] 88.8% | aptamer binding inhibition [9] 6% | response [10] 2.53% | inhibition [11] -5.32% | response [12] 9.2% | binding (% of control) [13] 103% | efflux inhibition (fraction of control) [14] 0.05 | inhibition [15] 13% | differentiation response [16] 14.7%
